Source: PubChem (Broad Institute)
An excerpt weighted towards active compounds, which were near 2.9% of everything screened.
Wnt act – Wnt/beta-catenin pathway activation; Wnt/beta-catenin reporter cell assay, activator, plate reader; activation, % at 9.35 µM; 300,000 tested, 1.2% active; in the data active = activation above about 30%, passing the limit was not always enough;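 note: 0% = neutral control wells and 100% = positive control wells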
MITF TRPM1 HTS – MITF TRPM1 promoter activation in melanoma cells | activation, % at 12.5 µM | SK-MEL-5 TRPM1-promoter luciferase, 24 h; % of positive control, neutral wells = 0 | 300,000 tested, 0.75% active;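 active = mean activation of at least 80% with every replicate also reaching 80%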;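 note: 0% = neutral control wells and 100% = parthenolide positive control wells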
TRPM1 prom inh – MITF TRPM1 promoter inhibition in SK-MEL-5 cells. SK-MEL-5 TRPM1 promoter luciferase, 24 h. inhibition, % at 12.5 µM. 330,000 tested, 0.83% active;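 active = mean inhibition across replicates of 60% or more, whatever share of single replicates reaches that level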
N-glyco inh – N-linked glycosylation inhibition. D54 ERlucT glycosylation luciferase reporter, 24 h; percent of 100 nM tunicamycin response. reporter increase, % at 12.5 µM. 360,000 tested, 0.23% active;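 active = mean luciferase reporter signal, scaled so untreated is 0 and the glycosylation-blocking control 100, at or above a set limit in every replicate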;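 note: luciferase carries N-glycosylation sites so blocking glycosylation raises the light; 0% = median of neutral control wells and 100% = median of 100 nM tunicamycin wells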
PfHsp90 yeast 2 – reduces growth (ATP signal) of yeast expressing P. falciparum Hsp90 | 310,000 tested, 0.32% active | AID 504621 | inhibition, % at 9.4 µM | S. cerevisiae expressing PfHsp90, BacTiter-Glo ATP, 48 h; yeast lacking PDR1 and PDR3 efflux regulators;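 active = every replicate shows inhibition above about 80%, whatever the replicate mean, limit read from the data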;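 note: 0% = DMSO neutral controls and 100% = 20 µM radicicol positive controls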
NSD2 HMT inh – inhibitors of human histone methyltransferase NSD2; NSD2 peptide methylation, AlphaScreen, 120 min; inhibition, % at 12.5 µM; 310,000 tested, 0.54% active; in the data active = inhibition above about 50%
* = called active by the depositor; ? = inconclusive; . = not tested or not shown.

SMILES | Wnt act | MITF TRPM1 HTS | TRPM1 prom inh | N-glyco inh | PfHsp90 yeast 2 | NSD2 HMT inh
CN1CN(c2cccc([N+](=O)[O-])c2)CN=C1N[N+](=O)[O-] | -1.5 | -8.1 | 8.4 | 2.5 | -2.2 | -1.5
NC(=S)c1cn(C2OC(CO)C(O)C2O)c2ncnc(N)c12 (stereo not given) | -11.5 | -80.8 | 81.9* | -14.4 | -19.6 | .
C[C@@H]1O[C@@H](O[C@H]2C[C@@H](O)[C@]3(CO)[C@H]4[C@H](O)C[C@]5(C)[C@@H](C6COC(=O)C6)CC[C@]5(O)[C@@H]4CC[C@]3(O)C2)[C@H](O)[C@H](O)[C@H]1O (stereo not given in full) | -23.8 | -67.1 | 67.9* | -18.9 | 1.5 | .
CCCCCCn1c(O)c(C=NCCCn2ccnc2)c(=O)[nH]c1=O | . | 1.8 | -3.2 | 0.6 | -9.6 | -2.7
CCOc1cccc(CNCCc2c(C)[nH]c3ccc(OC(F)(F)F)cc23)c1O | -12.0 | -96.3 | 97.5* | -11.2 | 22.6 | 7.2
O=C(O)C(O)(c1ccc(Cl)cc1)C1(O)CCCC1 (stereo not given) | -5.2 | . | . | 0.3 | . | -0.5
CCCCCCCSc1cc(OC)c(CCNC)cc1OC | . | -101.5 | 101.8* | -7.9 | . | 68.6*
C=C(CO)CC1CC(O)[C@]2(C)OC3CC4OC5C[C@]6(C)O[C@]7(C)CCC8OC9C[C@]%10(C)OC%11C(C)=CC(=O)OC%11CC%10OC9C[C@@H](C)C8OC7CC6O[C@]5(C)C/C=C\C4OC3CC2O1 (stereo not given in full) | 2.2 | 2.9 | -1.7 | -7.4 | 0.5 | .
Clc1ccc(C[n+]2c(-c3ccccc3)cc(-c3ccccc3)cc2-c2ccccc2)cc1 | -17.9 | -90.8 | 92.2* | ? | 18.2 | .
C=C(C=O)CC1CC(O)[C@]2(C)OC3CC4OC5C[C@]6(C)O[C@]7(C)CCC8OC9C[C@]%10(C)OC%11C(C)=CC(=O)OC%11CC%10OC9C[C@@H](C)C8OC7CC6O[C@]5(C)CC5OC5C4OC3CC2O1 (stereo not given in full) | . | -95.3 | 96.2* | -24.4 | -2.7 | .
CC(C)n1c(O)c(C2c3cc(Cl)ccc3Oc3[nH]c(=O)n(C(C)C)c(=O)c32)c(=O)[nH]c1=O (stereo not given) | -2.4 | -102.2 | 102.3* | 11.1 | -7.1 | 14.5
CC(=O)[C@@]1(O)CCC2C3CC=C4C[C@@H](O)CC[C@]4(C)C3CC[C@@]21C (stereo not given in full) | -4.3 | -8.0 | 9.7 | 1.3 | -26.6 | -2.3
CCOC(=O)Cn1cc([N+](=O)[O-])nc1[N+](=O)[O-] | . | -66.4 | 64.8* | -0.4 | -3.7 | 8.7
Cc1ccc(OC(=O)N(C)C[C@H]2OCc3cnnn3CCCC(=O)N([C@H](C)CO)C[C@H]2C)cc1 | 0.2 | . | . | . | . | .
CS(=O)(=O)N1CCN(C(=N)N[N+](=O)[O-])CC1 | 0.5 | 4.5 | -4.6 | 1.6 | -13.6 | -2.7
Cc1cc(-c2ccccc2)cc(-c2ccccc2)[n+]1CCc1ccccc1 | -7.0 | -63.9 | 64.8* | 11.8 | 2.9 | .
CCCCCCC(Cl)(Cn1ccnc1)c1ccccc1 (stereo not given) | -2.8 | 1.3 | -0.8 | -1.7 | 101.4* | 9.8
C=CCn1c(O)c(C(CC)=NC(C)c2ccccc2)c(=O)[nH]c1=O (stereo not given) | . | . | 4.6 | 25.6* | -46.5 | -0.1
CCOc1ccc(-c2cc(C)[n+](CCc3ccc(OC)c(OC)c3)c(-c3ccc(OCC)cc3)c2)cc1 | 1.8 | -95.2 | 97.3* | 1.5 | -2.3 | 7.2
COP(=O)(OC)C(NC(=O)/C=C/c1ccccc1)C(Cl)(Cl)Cl (stereo not given) | -1.4 | 20.1 | -17.1 | 0.3 | -10.4 | -12.1
CCn1nc(-c2cccs2)nc2c(=O)n(C)c(=O)nc1-2 | . | -100.3 | 100.5* | -18.5 | 107.7* | .
CCCCn1c(O)c(C(CC)=NC(C)c2ccccc2)c(=O)[nH]c1=O (stereo not given) | -0.7 | -17.0 | 19.2 | 1.9 | . | 8.6
O=C(C1CCN(S(=O)(=O)N2CCOCC2)CC1)N1CCC2(CC1)OCCO2 | -4.7 | -0.6 | 0.8 | 2.7 | 21.9 | 5.0
O=C(NCCN1CCC2(CC1)C(=O)NCN2c1ccccc1)c1cc(C(F)(F)F)ccc1C(F)(F)F | -0.4 | . | . | . | . | .
Cn1c(O)c(C(=NCCN2CCCCC2)c2ccccc2Cl)c(=O)n(C)c1=O | . | . | 3.8 | 4.3 | . | 2.6
O=C1NC(=O)N(c2ccccc2)C(=O)/C1=C/c1coc2ccc(O)cc2c1=O | 6.6 | 8.1 | -8.7 | 4.5 | 9.2 | 10.5
CC(=O)OC[C@]12CCC(C)=C[C@H]1O[C@@H]1[C@H](O)[C@@H](OC(C)=O)[C@@]2(C)[C@]12CO2 | -25.2 | -90.8 | 91.4* | -20.5 | . | .
COC(=O)C12OCC34C(CC5C(C)=C(O)C(=O)CC5(C)C3C(O)C1O)OC(=O)C(OC(=O)/C=C(\C)C(C)C)C24 (stereo not given) | -9.6 | . | 84.6* | -18.0 | 10.0 | 0.2
